# “And” between values parts separate entries of the source, which are not always exact repeats. Equal values may be shown once. Inconclusive results are not listed. Unmarked numbers belong to inactive results. The source made the active and inactive calls. The call rests on the fitted dose curve; in most records, active means well fitted curve in the direction sought with a large enough effect; inconclusive means small, poorly fitted or top-dose-only effect, or another doubt; inactive means no such curve, though single readings can be large; an effect the other way counts as inactive or inconclusive.
# What was measured:
# [1] = target: Cellular tumor antigen p53 (Homo sapiens) (UniProt P04637); test: Primary qHTS for small molecule compounds that upregulate eGFP-tagged delta133p53alpha (in N-terminal) cells. (AID 2060322); conditions: NCI-H358 eGFP-delta133p53alpha fluorescence, 24 h; activation: hits give high values; further: nearly all actives have a fitted effect of over 75% in size; further: potency means the concentration at half of the fitted maximal effect;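 on activation: cells pre-induced with doxycycline then dosed without doxycycline; 0% = DMSO vehicle and 100% = reference activator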
# Summary of the method: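 NCI-H358 cells pre-induced 24 h with 10 ng/ml doxycycline for eGFP-delta133p53alpha, plated dox-free and exposed 24 h at 37C to titrated compounds. Fixed, Hoechst-stained; gated GFP peak intensity by laser scanning cytometry, normalized to DMSO (0%) and 57.5 uM 5-azacytidine (100%).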
# [2] = BET inhibitor-based combinations targeting novel dependencies in MECOM-rearranged (r) AML: OCI-AML3 cell line (AID 2202232); conditions: CellTiter-Glo luminescence, 48 h; Potency: OCI-AML3 viability; series mostly up to 46 µM; further: potency means the concentration at half of the fitted maximal effect; nearly all actives have a fitted effect of over 35% in size
# Summary of the method: (§1)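 Readout: CellTiter-Glo luminescence. Exposure: 48 h, 11 concentrations, 500 cells/well. Metric: AUC and within-line Z-AUC after DMSO/empty-well normalization.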
# [3] = BET inhibitor-based combinations targeting novel dependencies in MECOM-rearranged (r) AML: MV-4-11 cell line (AID 2202233); conditions: MV-4-11 AML viability, CellTiter-Glo luminescence, 48 h; series mostly up to 46 µM; further: nearly all actives have a fitted effect of over 45% in size; further: potency means the concentration at half of the fitted maximal effect
# Summary of the method: (§2)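 Seeding density was 500 cells/well, and drug exposure lasted 48 hr under standard culture conditions. Read-out used CellTiter-Glo reagent with a 15 min room-temperature incubation before luminescence measurement; AUC and Z-AUC summarize the normalized responses.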
# [4] = BET inhibitor-based combinations targeting novel dependencies in MECOM-rearranged (r) AML: SET-2 cell line (AID 2202231); conditions: SET-2 AML cells viability, CellTiter-Glo luminescence, 48 h; viability: hits give low values, concentration not given here; further: nearly all actives have a fitted effect of over 35% in size; further: potency means the concentration at half of the fitted maximal effect;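 on viability: plate controls were DMSO treated cells for no effect and wells without cells for full effect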
# Summary of the method: as §1
# [5] = BET inhibitor-based combinations targeting novel dependencies in MECOM-rearranged (r) AML: HNT-34 cell line (AID 2202234); conditions: HNT-34 AML viability, CellTiter-Glo luminescence, 48 h; series mostly up to 46 µM; further: nearly all actives have a fitted effect of over 35% in size; further: potency means the concentration at half of the fitted maximal effect
# Summary of the method: as §2
# [6] = BET inhibitor-based combinations targeting novel dependencies in MECOM-rearranged (r) AML: UCSD-AML1 cell line (AID 2202235); conditions: UCSD-AML1 AML cells viability, CellTiter-Glo, 48 h; series mostly up to 46 µM; further: nearly all actives have a fitted effect of over 40% in size; further: potency means the concentration at half of the fitted maximal effect
# Summary of the method: as §2
# [7] = BET inhibitor-based combinations targeting novel dependencies in MECOM-rearranged (r) AML: AML-191 cell line (AID 2202236; further: nearly all actives have a fitted effect of over 35% in size; further: potency means the concentration at half of the fitted maximal effect); conditions: AML-191 viability, CellTiter-Glo luminescence, 48 h; series mostly up to 46 µM
# Summary of the method: as §1
# [8] = BET inhibitor-based combinations targeting novel dependencies in MECOM-rearranged (r) AML: AML-194 cell line (AID 2202237;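 further: plate controls were vehicle wells for no effect and wells without cells for full effect; nearly all actives have a fitted effect of over 40% in size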); conditions: AML-194 (MECOM-r AML) viability, CellTiter-Glo, 48 h; series mostly up to 46 µM
# Summary of the method: as §1
# Sequence of Cellular tumor antigen p53 (Homo sapiens) (P04637 whole entry, looked up): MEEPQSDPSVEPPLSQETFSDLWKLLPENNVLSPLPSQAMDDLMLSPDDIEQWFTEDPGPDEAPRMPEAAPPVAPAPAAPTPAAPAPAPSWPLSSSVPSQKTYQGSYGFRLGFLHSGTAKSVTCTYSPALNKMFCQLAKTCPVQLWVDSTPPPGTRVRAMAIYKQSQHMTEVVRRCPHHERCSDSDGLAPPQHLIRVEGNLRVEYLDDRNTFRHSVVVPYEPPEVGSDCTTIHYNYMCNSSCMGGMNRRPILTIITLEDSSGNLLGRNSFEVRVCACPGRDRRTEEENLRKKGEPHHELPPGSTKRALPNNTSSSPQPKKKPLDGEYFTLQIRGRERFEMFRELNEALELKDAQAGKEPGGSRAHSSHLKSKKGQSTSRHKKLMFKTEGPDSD
compound,measurement,setting,value
Oc1cccc(-c2nc(N3CCOCC3)c3oc4ncccc4c3n2)c1,activation,[1],27.8%
same,Potency,[2],66.1 nM (active)
same,Potency,[3],52.5 nM (active)
O=[N+]([O-])c1cn2c(n1)OC[C@@H](OCc1ccc(OC(F)(F)F)cc1)C2,activation,[1],9.64%
same,viability,[4],111%
same,Potency,[5],inactive
same,Potency,[6],inactive
same,Potency,[7],inactive
same,Potency,[8],inactive
C[C@H](CCC(=O)O)[C@H]1CCC2C3C[C@H](O)[C@@H]4C[C@H](O)CC[C@]4(C)C3CC[C@@]21C (some centres not stated),activation,[1],10.8%
same,viability,[4],119%
same,Potency,[3],inactive
same,Potency,[6],inactive
same,Potency,[8],inactive
CC(=O)Oc1cc2c(s1)CCN(C(C(=O)C1CC1)c1ccccc1F)C2 (configuration not stated),activation,[1],29.4%
same,viability,[4],102%
same,Potency,[5],inactive
same,Potency,[6],inactive
same,Potency,[7],inactive
same,Potency,[8],inactive
CCCCCCCN(CC)CCCC(O)c1ccc(NS(C)(=O)=O)cc1 (configuration not stated),activation,[1],5.18%
same,viability,[4],96.2%
same,Potency,[5],inactive
same,Potency,[6],inactive
same,Potency,[7],inactive
Nc1nccc(-c2ccc3noc(-c4ccc(Cl)cc4)c3c2)n1,Potency,[1],34300 nM (active)
same,viability,[4],88.8%
same,Potency,[6],20900 nM (active)
Cc1cc([C@@H](C)Nc2ccccc2C(=O)O)c2nc(N3CCOCC3)cc(=O)n2c1,activation,[1],14.9%
same,Potency,[2],1320 nM (active)
same,Potency,[3],6610 nM (active)
COC(=O)C[C@](O)(CCCC(C)(C)O)C(=O)O[C@@H]1C(OC)=C[C@]23CCCN2CCc2cc4c(cc2[C@H]13)OCO4,activation,[1],-1.17%
same,Potency,[4],148 nM (active)
same,Potency,[5],41.7 nM (active)
same,Potency,[6],14.8 nM (active)
same,Potency,[7],59 nM (active)
CCOC(=O)c1c(C)n(C)c2ccc(O)cc12,activation,[1],6.69% and -7.58%
same,viability,[4],110%
same,Potency,[5],inactive
same,Potency,[6],inactive
same,Potency,[7],inactive
same,Potency,[8],inactive

# — PubChem BioAssay (NCATS)
